CYP2C19 activ: human CYP2C19 activators, primary screen, biochemical, luminescence. Cytochrome P450 2C19 (Homo sapiens), P33261. recombinant CYP2C19, luciferin-H EGE luminescence; active compounds read high; 0 = fully inhibited enzyme, 1 = untreated enzyme. activation factor at 5 µM. 96,000 tested, under 10 active. AID 1025, 2008;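 active means activation factor of at least 2 at 5 µM in the primary screen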;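 further: 0 = wells with 2.5 mM tranylcypromine and 1 = vehicle-only wells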
CYP2C9 act: human CYP2C9 activators, primary screen, biochemical, luminescence; 1.4% of 96,000 active; activation factor at 5 µM; recombinant CYP2C9, luciferin-H conversion; active compounds read high; factor 1 = untreated enzyme, 0 = blocked; AID 1024, 2008; Cytochrome P450 2C9 (Homo sapiens), P11712;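 active means activation factor of 2 or more for CYP2C9 at a 5 µM dose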;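 further: 0 = sulfaphenazole-blocked wells and 1 = vehicle-only wells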
Target sequence (P11712 whole entry, looked up): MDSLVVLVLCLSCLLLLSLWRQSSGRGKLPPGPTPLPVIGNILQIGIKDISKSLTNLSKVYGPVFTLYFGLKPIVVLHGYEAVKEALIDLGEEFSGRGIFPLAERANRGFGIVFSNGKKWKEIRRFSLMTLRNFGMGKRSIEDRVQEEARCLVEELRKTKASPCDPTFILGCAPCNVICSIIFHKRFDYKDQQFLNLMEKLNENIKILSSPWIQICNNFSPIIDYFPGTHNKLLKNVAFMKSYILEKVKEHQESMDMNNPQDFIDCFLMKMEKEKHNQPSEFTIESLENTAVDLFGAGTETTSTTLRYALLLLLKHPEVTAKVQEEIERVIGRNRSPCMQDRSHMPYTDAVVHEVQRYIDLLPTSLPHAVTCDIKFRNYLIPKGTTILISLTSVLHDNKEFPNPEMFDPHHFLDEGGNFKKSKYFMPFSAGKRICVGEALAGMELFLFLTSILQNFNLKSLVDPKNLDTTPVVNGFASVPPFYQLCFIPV
PostGolgi yeast: phenotypic screen on post-Golgi transport, primary screen | inhibition, % at 10 µM | 0.9% of 98,000 active | AID 739, 2007 | post-Golgi transport phenotypic cell assay;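 further: yeast cells grown in 1536-well plates; yeast grown about 18 h at 30C before absorbance read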
CYP2C9 inhib: blockers of cytochrome P450 2C9 activity – biochemical, luminescence, ADME assay, primary screen; CYP2C9 Supersomes, luciferin-H conversion; inhibition, % at 5 µM; 20% of 96,000 active;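 active means blocking of liver enzyme CYP2C9 beyond about 50% at 5 µM, limit read from the data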
CYP2C19 inhib: blockers of cytochrome P450 2C19 activity – biochemical, luminescence, ADME assay, primary screen. P33261. CYP2C19 Supersomes, luciferin-H EGE luminescence, 30 min. inhibition, % at 5 µM. 21% of 96,000 active;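 active means CYP2C19 inhibition above a set limit at 5 µM in the primary screen, cut at about 50% in these data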;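 further: plate controls were negative control wells for no effect and 2.5 mM tranylcypromine positive control for full effect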
PostGolgi ctrl: growth inhibition of yeast control strain, primary screen, counter-screen for post-Golgi transport modulator project. efflux-deficient yeast background strain, growth absorbance A615, 16 h. inhibition, % at 10 µM. 5% of 98,000 active. AID 738, 2007
* hit, by the source's call; x = no result given. Rows were chosen to be rich in hits. Some 32% of all compounds tested hit in one or more screens of this group. Unless noted, no stated cut-off is given here; in the data, active means inhibition above about 30%; inactive means the rest.

SMILES	CYP2C19 activ	CYP2C9 act	PostGolgi yeast	CYP2C9 inhib	CYP2C19 inhib	PostGolgi ctrl
COc1ccc(OC)c(NC(=O)Cc2coc3ccc(C)cc23)c1	0.5	0.6	-1.6	43.8	53.4*	11.8
Cc1nc2ccc3nc(NC(=O)c4ccc5c(c4)OCCO5)sc3c2s1	1	0.9	11.6	9.8	-0.4	3.0
CCN(CC(=O)Nc1ccc([N+](=O)[O-])cc1OC)c1ccccc1	0.5	0.2	-1.9	77.8*	53.0*	11.1
CCN(CC)CCNC(=O)CCn1c(=S)[nH]c2cc3c(cc2c1=O)OCO3	1.1	1	3.7	0.1	-12.8	1.7
Cc1ccc(C2C3=C(CC(C)(C)CC3=O)Nc3onc(C)c32)cc1 (stereo not given)	0	0.4	-11.8	55.9*	98.8*	2.4
CCOC(=O)c1ccc(NS(C)(=O)=O)cc1	0.9	0.9	2.4	5.6	11.5	4.3
O=C(CCN1CCCCCC1)Nc1cccc(Cl)c1	0.9	1.1	-1.1	-9.3	6.5	-2.8
COc1ccc(C2C(C(=O)O)CC(=O)N2C2CCCCC2)cc1 (stereo not given)	1.1	0.8	-1.1	20.3	-5.2	6.0
Cc1cc(Nc2ccc(C)c(C)c2)n2nc(C)nc2n1	0.7	0.5	5.3	52.0*	25.4	-7.8
CC(=O)C1=C(C)NC(SCC(=O)c2ccccc2)=C(C#N)C1c1ccco1 (stereo not given)	0	0.1	2.3	92.6*	98.8*	26.4
COc1cc2nc(-c3ccc(Br)o3)oc(=O)c2cc1OC	0.9	1.5	0.9	-50.2	6.6	-1.5
COc1ccc(NC(C)C(=O)N/N=C/c2ccccc2OCc2ccc(Br)cc2)cc1 (stereo not given)	0.7	0.3	2.5	69.1*	29.9	5.6
Cc1ccccc1N(C)S(=O)(=O)c1ccc2[nH]cc(C(=O)NCC3CCCO3)c(=O)c2c1 (stereo not given)	0.5	0.1	-8.5	91.4*	52.9*	6.4
CCC(=O)Nc1ccc(S(=O)(=O)Nc2cc(C)on2)cc1	1.1	1	8.8	-2.1	-7.2	-0.6
O=C(O)c1ccccc1S(=O)(=O)NCC(O)COc1ccc(Br)cc1 (stereo not given)	0.9	0.7	-5.3	25.8	12.0	19.9
Cc1ccc(C)c(Cn2c(CN(C)Cc3ccccc3)nc3c2c(=O)n(C)c(=O)n3C)c1	0.3	0.1	2.6	92.2*	65.8*	45.4*
CS(=O)(=O)N1CCN(c2ccccc2NC(=O)Cc2ccc(Cl)cc2)CC1	0.9	0.7	-0.9	32.4	13.8	21.9
CCOc1ccc(-n2c(SCC(=O)Nc3ccc(OC)cc3OC)nc3c(c2=O)SCC3)cc1	0.6	0.6	-4.0	44.3	38.8	20.4
CC(C)(C)OC(=O)N1CCC(c2cc(=O)n3[nH]cc(C(=O)NC4CCCC4)c3n2)CC1	0.6	0	22.4	95.2*	39.4	-10.4
CC(=O)NC(CC(=O)Nc1ccc(S(=O)(=O)N2CCCC2)cc1)c1ccccc1 (stereo not given)	0.9	0.5	-3.6	52.4*	12.1	1.8
CC1(C)NC(=O)N(CC(O)CNC23CC4CC(CC(C4)C2)C3)C1=O (stereo not given)	0.9	0.9	2.8	6.3	7.0	-6.5
CCc1nnc(NC(=O)CSc2ncnc3c2oc2ccccc23)s1	0.7	0.2	5.5	76.7*	25.4	-5.2
Cc1cc(C(=O)CSc2nnc(-c3ccc(F)cc3)o2)c(C)n1CC1COc2ccccc2O1 (stereo not given)	0.5	0.5	2.1	53.5*	45.3	-2.2
CCCC(=O)Nn1cnc2c(c1=O)C1(CCCCC1)Cc1ccccc1-2	0.5	0.4	-1.5	64.0*	50.2*	34.8*
COc1ccc(/C(O)=C/Sc2nnc(Cc3ccccc3)o2)cc1	0.7	1.7	-0.2	-72.3	31.4	4.6
SMILES	CYP2C19 activ	CYP2C9 act	PostGolgi yeast	CYP2C9 inhib	CYP2C19 inhib	PostGolgi ctrl
COc1ccccc1N1CCN(C(=O)C2c3ccccc3Oc3ccccc32)CC1	0	0	17.4	99.9*	98.1*	41.6*
CCC(c1nnnn1CCC(C)C)N1CCC(C(N)=O)CC1 (stereo not given)	1.2	1.1	1.1	-6.8	-17.9	6.8
CCC12CC3CC(C1)CC(C(=O)Nc1nn[nH]n1)(C3)C2	0.9	1.1	-7.0	-11.5	7.3	9.6
Cc1ccc(OCCCC(=O)NCc2ccco2)cc1	0.9	0.8	2.6	24.1	11.1	4.9
CCCc1[nH]nc2c1C(c1ccc(OC)c(CSC3=NCCS3)c1)C(C#N)=C(N)O2 (stereo not given)	0.5	0.4	-3.1	57.8*	45.4	6.4
CC(=O)Nc1ccc(S(=O)(=O)N2CCN(Cc3ccccn3)CC2)cc1	0.9	0.8	-8.0	23.1	10.3	-5.3
O=C(CSC(=S)N1CCOCC1)N1N=CCC1c1ccccc1 (stereo not given)	1	0.8	1.9	15.3	-0.4	-0.6
FC(F)(F)c1nnc2ccc(NCn3nnc4ccccc43)nn12	0.6	0.3	-3.9	68.5*	43.0	-4.3
O=C(Nc1ccc(N2C(=O)C3C4C=CC(C4)C3C2=O)cc1)Nc1cccnc1 (stereo not given)	0.9	0.4	-4.2	60.3*	5.4	15.4
Cc1cc2ncn(-c3ncnc4scc(-c5ccccc5)c34)c2cc1C	0.7	0.8	-10.9	16.0	25.9	22.4
CCn1c(SCC(=O)Nc2cccc(NC(=O)c3cccs3)c2)nnc1-c1ccncc1	0.7	0.3	1.1	72.1*	30.6	8.0
COc1cccc(NS(=O)(=O)c2ccc3[nH]cc(C(=O)NCCN4CCOCC4)c(=O)c3c2)c1	0.9	0.5	9.2	46.4	7.3	5.6
CC1Cc2ccccc2N1C(=O)CSc1ccccc1 (stereo not given)	0	1	-2.0	-3.8	95.9*	9.8
C/C(=N\S(=O)(=O)c1ccc(C)cc1)N1CCN(S(=O)(=O)c2ccccc2)C1C(C)C (stereo not given)	0.2	2.4*	-11.9	-135.9	78.4*	14.8
Cc1cc(NC(=O)CSc2ccc3ccccc3c2)no1	0.5	0.2	0.8	79.0*	50.5*	1.2
Nc1ccccc1-c1nnc(-c2ccc(-c3ccccc3)cc2)o1	0.8	0.6	-7.8	40.4	20.3	9.8
O=C1CSC(c2ccccn2)N1c1ccc(Cl)c(Cl)c1 (stereo not given)	0.4	0.9	-16.1	9.2	63.2*	-6.9
COC(=O)c1cc(NC2c3ncccc3C(=O)N2Cc2ccccc2)cc(C(=O)OC)c1 (stereo not given)	0	0.3	9.5	66.7*	95.9*	1.8
CC(C)(C)OC(=O)N1CCC(c2cc(=O)n3[nH]c(-c4ccc(Cl)cc4)cc3n2)CC1	1.1	1.2	6.0	-19.7	-8.8	4.7
O=C(O)CCS(=O)(=O)c1cccc2cccnc12	1.1	1	3.3	1.3	-6.1	8.8
COc1cccc(C(=O)Oc2cc(-c3ccccc3)no2)c1	1	0.9	-0.3	5.8	-3.3	-2.8
CC(C)(C)N1CC(COc2ccccc2)OC1=O (stereo not given)	0.3	0.8	10.3	19.2	71.1*	8.5
O=c1c2cccc3c(N4CCOCC4)ccc(c32)c2nc3ccccc3n12	0.9	0.8	x	18.0	14.6	x

Source: PubChem
